In ChEMBL document CHEMBL3988442, “University of Dundee, Small-Polar-MMV Screening Library” (2021):
For some of these results: Measured potencies and affinities stand elsewhere.

Columns and labels:
Set-up in all cases: scale not given: direction of the effect not stated beside the values
[1] = target: Protein translocase subunit SecA (Escherichia coli (strain K12)) (UniProt P10408); test: Assay to Identify E. coli SecA ATPase Inhibitors; format: functional; settings: 30 µM
[2] = target: T1, Ubiquitin-activating enzyme e1, putative (Leishmania donovani (strain BPK282A1)) (UniProt E9BSI1); test: Leishmania donovani Ubiquitin Activating Enzyme (LdE1); format: functional; settings: 30 µM
T1 sequence (whole entry): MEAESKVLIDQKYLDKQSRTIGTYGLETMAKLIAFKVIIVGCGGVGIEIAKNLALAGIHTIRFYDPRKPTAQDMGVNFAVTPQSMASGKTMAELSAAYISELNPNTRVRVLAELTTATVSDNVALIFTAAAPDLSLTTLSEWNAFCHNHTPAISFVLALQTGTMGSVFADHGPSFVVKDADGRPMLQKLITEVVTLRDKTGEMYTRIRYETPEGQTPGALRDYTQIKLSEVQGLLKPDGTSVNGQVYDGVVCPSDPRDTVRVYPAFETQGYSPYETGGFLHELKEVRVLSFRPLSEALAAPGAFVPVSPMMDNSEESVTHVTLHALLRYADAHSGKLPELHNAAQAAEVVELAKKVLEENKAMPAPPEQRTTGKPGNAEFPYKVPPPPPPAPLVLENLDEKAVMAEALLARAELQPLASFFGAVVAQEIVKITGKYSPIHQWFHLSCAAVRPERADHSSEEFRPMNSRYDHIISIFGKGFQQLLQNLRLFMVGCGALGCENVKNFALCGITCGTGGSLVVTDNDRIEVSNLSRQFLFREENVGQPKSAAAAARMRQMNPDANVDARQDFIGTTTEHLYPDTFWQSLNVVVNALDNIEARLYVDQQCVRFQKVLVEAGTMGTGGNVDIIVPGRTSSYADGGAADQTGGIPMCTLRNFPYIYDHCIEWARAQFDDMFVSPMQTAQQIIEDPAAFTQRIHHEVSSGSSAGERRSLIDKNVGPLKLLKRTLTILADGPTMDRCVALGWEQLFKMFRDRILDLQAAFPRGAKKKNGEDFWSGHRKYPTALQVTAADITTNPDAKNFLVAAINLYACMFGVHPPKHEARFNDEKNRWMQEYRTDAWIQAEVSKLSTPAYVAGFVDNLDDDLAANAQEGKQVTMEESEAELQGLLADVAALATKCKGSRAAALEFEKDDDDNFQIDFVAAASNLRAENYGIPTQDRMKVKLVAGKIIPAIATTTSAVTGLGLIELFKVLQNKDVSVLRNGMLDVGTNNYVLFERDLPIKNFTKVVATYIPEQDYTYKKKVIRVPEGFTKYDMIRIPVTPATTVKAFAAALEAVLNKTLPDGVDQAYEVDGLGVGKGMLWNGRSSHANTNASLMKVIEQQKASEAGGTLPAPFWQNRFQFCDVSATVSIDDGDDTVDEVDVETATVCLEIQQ

[3] = target: AMP-activated protein kinase, AMPK (Homo sapiens) (UniProt P54646+O43741+P54619+Q9UGJ0+Q9Y478+Q13131+Q9UGI9); test: AMP-dependent Kinase enzyme assay. An in vitro enzyme assay that detects ADP turnover that is directly proportional to AMPK activity. This uses naive AMPK that is activated during the assay with MK-8722; format: functional; settings: 30 µM
[4] = target: Sialic acid-binding Ig-like lectin 9 (Homo sapiens) (UniProt Q9Y336); test: Hs-Siglec9 ALPHAscreen SOP 20170721; settings: 10 µM
Trypanosoma cruzi = test: Trypanosoma cruzi phosphomannomutase and mannose-1-phosphate guanylyltransferase assay; format: functional; settings: 10 µM
[5] = target: T2, Arginase-2, mitochondrial (Homo sapiens) (UniProt P78540); test: in vitro enzyme assay to detect the production of urea directly proportional to the activity of Arginase II; format: functional; settings: 33.3 µM; also: in the data most compounds retested in dose-response had high values
T2 sequence (whole entry): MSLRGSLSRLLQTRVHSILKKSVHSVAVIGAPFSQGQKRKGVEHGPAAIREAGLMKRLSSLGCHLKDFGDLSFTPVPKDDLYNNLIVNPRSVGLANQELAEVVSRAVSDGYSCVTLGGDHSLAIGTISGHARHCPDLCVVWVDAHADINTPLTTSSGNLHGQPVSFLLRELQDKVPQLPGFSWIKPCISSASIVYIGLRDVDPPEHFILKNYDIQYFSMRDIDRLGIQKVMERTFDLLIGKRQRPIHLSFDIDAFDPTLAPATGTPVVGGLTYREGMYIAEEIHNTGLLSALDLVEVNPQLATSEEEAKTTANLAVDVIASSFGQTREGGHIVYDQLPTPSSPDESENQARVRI

[6] = target: T3, Proteasome subunit beta (Trypanosoma cruzi) (UniProt O96673); test: Trypanosoma cruzi proteasome chymotrypsin-like activity (TcProtChymo) assay.; also: in the data most compounds retested in dose-response had high values; format: functional; settings: 9.37 µM
T3 sequence (whole entry): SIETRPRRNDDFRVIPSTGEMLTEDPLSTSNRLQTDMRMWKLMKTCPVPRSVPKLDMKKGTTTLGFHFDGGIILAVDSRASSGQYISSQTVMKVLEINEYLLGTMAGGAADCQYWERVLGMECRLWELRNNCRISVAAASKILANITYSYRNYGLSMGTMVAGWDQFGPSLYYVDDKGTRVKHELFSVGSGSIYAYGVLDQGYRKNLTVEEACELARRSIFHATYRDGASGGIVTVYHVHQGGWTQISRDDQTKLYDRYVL

Homo sapiens = species on record: Homo sapiens; test: To identify inhibition of the IFN signalling (Jak-Stat) pathway via expression of an eGFP reporter gene under the control of an IFN-stimulated response element (ISRE) containing MxA promoter.; format: functional; settings: 30 µM
[7] = target: T4, Tyrosyl-tRNA synthetase, putative (Trypanosoma cruzi (strain CL Brener)) (UniProt Q4DSP6); test: Trypanosoma cruzi tyrosyl tRNA synthetase (TcYRS) _High Tyrosine SOP; format: functional; settings: 30 µM; also: in the data most compounds retested in dose-response had high values
T4 sequence (whole entry): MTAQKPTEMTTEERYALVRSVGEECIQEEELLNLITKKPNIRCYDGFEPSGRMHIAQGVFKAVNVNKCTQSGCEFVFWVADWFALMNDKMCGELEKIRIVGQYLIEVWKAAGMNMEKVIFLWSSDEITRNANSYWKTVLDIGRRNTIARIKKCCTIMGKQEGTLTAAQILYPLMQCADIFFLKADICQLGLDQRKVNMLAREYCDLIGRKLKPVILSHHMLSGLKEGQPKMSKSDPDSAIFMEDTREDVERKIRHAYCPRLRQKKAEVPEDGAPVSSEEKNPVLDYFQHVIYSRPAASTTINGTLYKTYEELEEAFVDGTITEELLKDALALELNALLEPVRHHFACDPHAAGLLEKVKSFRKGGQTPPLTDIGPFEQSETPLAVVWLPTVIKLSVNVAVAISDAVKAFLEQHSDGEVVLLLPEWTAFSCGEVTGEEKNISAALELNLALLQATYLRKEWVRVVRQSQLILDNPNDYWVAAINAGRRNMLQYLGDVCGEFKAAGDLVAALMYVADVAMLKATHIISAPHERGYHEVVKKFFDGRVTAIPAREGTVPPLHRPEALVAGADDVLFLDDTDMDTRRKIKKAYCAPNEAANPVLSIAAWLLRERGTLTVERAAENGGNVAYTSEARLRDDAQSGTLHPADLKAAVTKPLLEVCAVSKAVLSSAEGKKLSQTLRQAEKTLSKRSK

[8] = target: T4, Tyrosyl-tRNA synthetase, putative (Trypanosoma cruzi (strain CL Brener)); test: Trypanosoma cruzi tyrosyl tRNA synthetase (TcYRS) SOP; format: functional; settings: 30 µM
[9] = target: Chromo domain-containing protein 1 (Saccharomyces cerevisiae (strain ATCC 204508 / S288c) (Baker's yeast)) (UniProt P32657); test: ScCHD-1 Enzyme Inhibition Assay; format: functional; settings: 30 µM; also: in the data most compounds retested in dose-response had high values
Sequence of Chromo domain-containing protein 1 (Saccharomyces cerevisiae (strain ATCC 204508 / S288c) (Baker's yeast)) (P32657 whole entry, the tested form may be a part): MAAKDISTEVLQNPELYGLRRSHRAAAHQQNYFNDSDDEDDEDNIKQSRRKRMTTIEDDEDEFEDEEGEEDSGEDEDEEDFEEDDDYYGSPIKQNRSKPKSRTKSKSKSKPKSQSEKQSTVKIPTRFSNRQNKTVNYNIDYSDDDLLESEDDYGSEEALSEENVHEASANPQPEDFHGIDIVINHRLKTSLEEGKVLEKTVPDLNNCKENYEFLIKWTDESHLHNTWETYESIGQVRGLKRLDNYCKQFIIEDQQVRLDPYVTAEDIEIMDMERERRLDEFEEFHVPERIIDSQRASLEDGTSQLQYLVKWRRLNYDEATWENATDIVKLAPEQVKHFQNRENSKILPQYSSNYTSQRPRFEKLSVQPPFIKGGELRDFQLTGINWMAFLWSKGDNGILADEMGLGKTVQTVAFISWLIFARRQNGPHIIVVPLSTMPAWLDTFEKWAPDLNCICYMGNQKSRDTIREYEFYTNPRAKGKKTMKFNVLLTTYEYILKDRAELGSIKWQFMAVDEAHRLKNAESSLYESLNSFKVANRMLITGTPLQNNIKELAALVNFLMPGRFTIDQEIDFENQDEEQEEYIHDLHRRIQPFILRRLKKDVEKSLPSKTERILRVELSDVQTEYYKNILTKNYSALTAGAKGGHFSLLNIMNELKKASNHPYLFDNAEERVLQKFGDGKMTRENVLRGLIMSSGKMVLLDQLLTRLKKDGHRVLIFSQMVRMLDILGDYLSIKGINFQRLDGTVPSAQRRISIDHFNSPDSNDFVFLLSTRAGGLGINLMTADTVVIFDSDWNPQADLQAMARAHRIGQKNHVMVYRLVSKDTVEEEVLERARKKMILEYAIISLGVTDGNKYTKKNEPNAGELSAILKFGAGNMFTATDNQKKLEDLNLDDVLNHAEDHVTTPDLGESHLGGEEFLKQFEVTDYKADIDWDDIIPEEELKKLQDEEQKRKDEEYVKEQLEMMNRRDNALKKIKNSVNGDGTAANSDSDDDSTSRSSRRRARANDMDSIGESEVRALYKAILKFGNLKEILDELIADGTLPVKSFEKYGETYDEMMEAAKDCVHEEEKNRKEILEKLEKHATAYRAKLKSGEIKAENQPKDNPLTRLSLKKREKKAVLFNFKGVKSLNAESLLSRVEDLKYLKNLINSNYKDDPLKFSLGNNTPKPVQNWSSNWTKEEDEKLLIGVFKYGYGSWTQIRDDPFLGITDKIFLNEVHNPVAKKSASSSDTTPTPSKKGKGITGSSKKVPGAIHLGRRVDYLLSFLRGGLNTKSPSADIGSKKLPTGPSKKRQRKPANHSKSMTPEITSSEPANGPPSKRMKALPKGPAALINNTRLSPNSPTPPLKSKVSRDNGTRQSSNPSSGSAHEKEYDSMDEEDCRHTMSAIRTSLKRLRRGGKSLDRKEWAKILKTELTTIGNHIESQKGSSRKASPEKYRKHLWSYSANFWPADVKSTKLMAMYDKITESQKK

Sequence of Sialic acid-binding Ig-like lectin 9 (Homo sapiens) (Q9Y336 whole entry): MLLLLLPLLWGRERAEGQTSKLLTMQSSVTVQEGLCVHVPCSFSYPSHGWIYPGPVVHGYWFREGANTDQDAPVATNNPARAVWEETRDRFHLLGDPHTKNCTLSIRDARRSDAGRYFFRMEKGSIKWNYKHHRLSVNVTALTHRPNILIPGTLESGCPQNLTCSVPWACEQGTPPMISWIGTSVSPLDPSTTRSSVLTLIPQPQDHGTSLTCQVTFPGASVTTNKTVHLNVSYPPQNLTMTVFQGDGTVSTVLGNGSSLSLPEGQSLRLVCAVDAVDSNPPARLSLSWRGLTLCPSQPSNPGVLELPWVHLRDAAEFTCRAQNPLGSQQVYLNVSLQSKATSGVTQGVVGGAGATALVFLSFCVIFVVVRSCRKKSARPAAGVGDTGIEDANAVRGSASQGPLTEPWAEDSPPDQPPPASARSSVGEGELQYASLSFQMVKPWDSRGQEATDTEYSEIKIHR
Sequence of Protein translocase subunit SecA (Escherichia coli (strain K12)) (P10408 whole entry): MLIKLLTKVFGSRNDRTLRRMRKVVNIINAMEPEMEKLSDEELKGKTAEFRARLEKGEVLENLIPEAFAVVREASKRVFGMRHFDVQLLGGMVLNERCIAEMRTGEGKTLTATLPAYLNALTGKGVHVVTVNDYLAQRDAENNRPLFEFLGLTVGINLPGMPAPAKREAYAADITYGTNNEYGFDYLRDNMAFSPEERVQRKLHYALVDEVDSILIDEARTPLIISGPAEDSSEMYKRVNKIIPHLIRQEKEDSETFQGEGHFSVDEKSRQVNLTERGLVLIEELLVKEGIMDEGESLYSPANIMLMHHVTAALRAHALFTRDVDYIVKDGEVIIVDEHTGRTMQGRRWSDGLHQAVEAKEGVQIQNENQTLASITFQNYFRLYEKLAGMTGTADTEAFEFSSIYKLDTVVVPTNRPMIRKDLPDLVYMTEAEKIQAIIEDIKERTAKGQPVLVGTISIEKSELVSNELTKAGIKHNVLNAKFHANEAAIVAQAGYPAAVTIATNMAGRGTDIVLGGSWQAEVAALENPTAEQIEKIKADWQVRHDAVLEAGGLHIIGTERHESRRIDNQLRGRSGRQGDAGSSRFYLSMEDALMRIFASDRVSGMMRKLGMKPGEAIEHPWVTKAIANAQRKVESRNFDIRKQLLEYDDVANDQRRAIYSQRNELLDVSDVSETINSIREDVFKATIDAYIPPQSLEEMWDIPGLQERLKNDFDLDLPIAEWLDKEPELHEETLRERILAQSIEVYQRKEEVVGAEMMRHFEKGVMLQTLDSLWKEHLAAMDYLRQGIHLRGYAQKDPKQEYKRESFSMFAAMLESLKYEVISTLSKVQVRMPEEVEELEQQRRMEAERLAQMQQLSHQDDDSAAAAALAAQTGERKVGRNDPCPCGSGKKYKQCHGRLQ

How did the Percent Effect [1] turn out when `CC(C)c1ncc(CN2CCCC(CO)C2)cn1` (stereo not given) was run?
The Percent Effect was -1.56%.

What about the Percent Effect [2] of the same compound?
The Percent Effect was 1.35%.

What about the Percent Effect [3] of the same compound?
Its Percent Effect is 11.1%.

And the Percent Effect [4]?
Its Percent Effect is 9.9%.

And the Percent Effect (Trypanosoma cruzi)?
The Percent Effect was -6.32%.

And the Percent Effect [5]?
The Percent Effect was 1.16%.

What about the Percent Effect [6] of the same compound?
The Percent Effect was 3.59%.

And the Percent Effect (Homo sapiens)?
Its Percent Effect is -1.15%.

And the Percent Effect [7]?
The Percent Effect was 1.07%.

And the Percent Effect [8]?
The Percent Effect was 1.3%.

And the Percent Effect [9]?
Its Percent Effect is -0.548%.

How did the Percent Effect [1] turn out when `CN(C)S(=O)(=O)N1C[C@@H]2CC[C@H](C1)N(Cc1ccc3nsnc3c1)C2` was run?
The Percent Effect was -6.44%.

What about the Percent Effect [2] of the same compound?
Its Percent Effect is 9.72%.

What about the Percent Effect [3] of the same compound?
Its Percent Effect is -22.2%.

What about the Percent Effect [4] of the same compound?
The Percent Effect was 43.5%.

And the Percent Effect (Trypanosoma cruzi)?
Its Percent Effect is 3.21%.

What about the Percent Effect [5] of the same compound?
Its Percent Effect is 21.2%.

And the Percent Effect [6]?
The Percent Effect was 4.04%.

What about the Percent Effect (Homo sapiens) of the same compound?
Its Percent Effect is 4.28%.

What about the Percent Effect [7] of the same compound?
The Percent Effect was 2.1%.

What about the Percent Effect [8] of the same compound?
The Percent Effect was 12.8%.

And the Percent Effect [9]?
The Percent Effect was -5.13%.

For `CC(CN1CCOCC1)NCC1CCN(c2cnn(C)c(=O)c2)CC1` (stereo not given), which Percent Effect [1] is on record?
Its Percent Effect is -4.77%.

And the Percent Effect [2]?
The Percent Effect was -1.39%.

What about the Percent Effect [3] of the same compound?
The Percent Effect was -4.64%.

What about the Percent Effect [4] of the same compound?
Its Percent Effect is 1.85%.

And the Percent Effect (Trypanosoma cruzi)?
The Percent Effect was -1.85%.

What about the Percent Effect [5] of the same compound?
Its Percent Effect is -0.883%.

What about the Percent Effect [6] of the same compound?
Its Percent Effect is 4.21%.

And the Percent Effect (Homo sapiens)?
Its Percent Effect is -10.4%.

And the Percent Effect [7]?
Its Percent Effect is 0%.

What about the Percent Effect [8] of the same compound?
Its Percent Effect is -10.3%.

And the Percent Effect [9]?
The Percent Effect was 1.95%.

Which results are given for `Cc1noc(NC(=O)c2ccc(Br)s2)n1`?
Percent Effect [1]: 1.05%; Percent Effect [2]: -5.26%; Percent Effect [3]: 14.6%; Percent Effect [4]: -3.75%; Percent Effect (Trypanosoma cruzi): -5.13%; Percent Effect [5]: 3.96%; Percent Effect [6]: 9.39%; Percent Effect (Homo sapiens): 40.2%; Percent Effect [7]: -3.45%; Percent Effect [8]: 1.24%; Percent Effect [9]: 15.6%

With `Cc1csc(N2CCN(CCc3ccccn3)CC2C)n1` (stereo not given) as the compound, how does the Percent Effect [1] read?
The Percent Effect was -0.657%.

And the Percent Effect [2]?
Its Percent Effect is 8.22%.

And the Percent Effect [3]?
The Percent Effect was -7.28%.

What about the Percent Effect [4] of the same compound?
Its Percent Effect is 9.14%.

What about the Percent Effect (Trypanosoma cruzi) of the same compound?
The Percent Effect was 6.07%.

And the Percent Effect [5]?
Its Percent Effect is -3.64%.

What about the Percent Effect [6] of the same compound?
Its Percent Effect is 4.79%.

And the Percent Effect (Homo sapiens)?
The Percent Effect was 17.9%.

And the Percent Effect [7]?
Its Percent Effect is 4.3%.

What about the Percent Effect [8] of the same compound?
The Percent Effect was 5%.

What about the Percent Effect [9] of the same compound?
The Percent Effect was -1.43%.
